# Assay outcomes from PubChem BioAssay.
# pPAFAH FP inh: pPAFAH enzyme inhibitors, primary screen, biochemical, fluorescence polarization, human; Platelet-activating factor acetylhydrolase (Homo sapiens), Q13093; recombinant pPAFAH, FP-rhodamine probe fluorescence polarization; inhibition, % at 3.39 µM; 330,000 tested, 1.5% active;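 active = inhibition above the mean inhibition across the screen plus 3 SD, cut at about 25% in these data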;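 note: inhibitors block binding of the rhodamine activity-based probe so polarization drops; 0% = enzyme with DMSO and 100% = wells lacking pPAFAH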
# Target sequence (Q13093 whole entry, looked up): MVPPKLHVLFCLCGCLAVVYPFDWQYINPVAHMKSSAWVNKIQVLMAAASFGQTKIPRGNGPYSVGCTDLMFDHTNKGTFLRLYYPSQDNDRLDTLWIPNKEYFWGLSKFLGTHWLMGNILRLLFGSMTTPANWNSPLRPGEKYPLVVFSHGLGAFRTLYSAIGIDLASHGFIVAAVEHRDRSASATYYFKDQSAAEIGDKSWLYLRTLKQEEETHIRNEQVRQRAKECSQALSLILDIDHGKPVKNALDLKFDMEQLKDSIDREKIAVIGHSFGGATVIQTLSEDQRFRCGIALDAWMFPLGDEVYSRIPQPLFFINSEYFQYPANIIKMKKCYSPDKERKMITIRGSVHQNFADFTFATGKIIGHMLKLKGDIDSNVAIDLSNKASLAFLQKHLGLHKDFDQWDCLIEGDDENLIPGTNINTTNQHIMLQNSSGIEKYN
# PAFAH1B2 FP inh: PAFAH1B2 enzyme inhibitors, primary screen, biochemical, fluorescence polarization, human; 340,000 tested, 1.2% active; inhibition, % at 3.39 µM; recombinant PAFAH1B2, FP-rhodamine activity probe; Platelet-activating factor acetylhydrolase IB subunit alpha2 (Homo sapiens), P68402;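 active = inhibition above the mean of all tested compounds plus 3 SD, cut at about 24% in these data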;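 note: 0% = enzyme with DMSO and 100% = wells lacking PAFAH1B2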
# PAFAH1B3 inh: PAFAH1B3 enzyme inhibitors, primary screen, biochemical, fluorescence polarization, human; Platelet-activating factor acetylhydrolase IB subunit alpha1 (Homo sapiens), Q15102; recombinant PAFAH1B3, FP-rhodamine probe; inhibition, % at 3.39 µM; 340,000 tested, 0.28% active; AID 492972, 2010;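 active = inhibition above the screen-wide average of all tested compounds plus 3 SD, cut at about 25% in these data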;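 note: 0% = enzyme with DMSO only and 100% = wells lacking PAFAH1B3 protein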
# PAFAH2 FP inh: PAFAH2 enzyme inhibitors, primary screen, biochemical, fluorescence polarization, human | recombinant PAFAH2, FP-rhodamine activity probe | inhibition, % at 3.39 µM | 340,000 tested, 0.99% active | AID 492956, 2010;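 active = inhibition above the mean over all tested compounds plus 3 SD, cut at about 30% in these data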;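 note: inhibitors block probe labeling of enzyme so polarization drops; 0% = enzyme with DMSO and 100% = wells lacking PAFAH2 protein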
# M18AAP inhibitor: PfM18AAP inhibitors, malaria aminopeptidase, primary screen, biochemical, QFRET, recombinant enzyme; M18 aspartyl aminopeptidase (Plasmodium falciparum 3D7); H-Glu-NHMec fluorogenic cleavage; inhibition, % at 7.35 µM; 290,000 tested, 1.2% active; AID 1822, 2009;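 active = inhibition above the campaign mean inhibition over all tested compounds plus 3 SD, cut at about 28% in these data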;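 note: 0% = plate median of test compound wells and 100% = 2 mM ZnCl2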
# Pemphigus Ab inh: inhibitors of pemphigus antibody binding to DSG3, primary screen, biochemical, bead-based, flow cytometry, scFv-GFP. AID 588358, 2011. binding (percent of control), % at 10 µM. DSG3-coupled beads, scFv-anti-DSG3-GFP binding; hits give low values. 310,000 tested, 0.48% active. Desmoglein-3 (Homo sapiens), P32926;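 active = binding more than 3 SD below its plate's average and above zero; inconclusive = below that plate limit but binding exactly zero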;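 note: hits lower antibody fragment binding to DSG3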
# * hit, by the source's call; ? = inconclusive; · = no result shown. An excerpt weighted towards active compounds, which were near 3.8% of everything screened.
SMILES,pPAFAH FP inh,PAFAH1B2 FP inh,PAFAH1B3 inh,PAFAH2 FP inh,M18AAP inhibitor,Pemphigus Ab inh
Cc1cc(O)c(C(=O)/C=C/c2ccc(C(C)C)cc2)c(=O)o1,·,28*,2,1,-11,89
N#Cc1c(N)nc2c3c(sc(=N)c2c1N)NC(=O)CC3c1ccccc1 (stereo unspecified),28*,-6,7,2,7,·
CCC(C)C(CO)NCCCn1cnc2c(OCc3ccccc3)ncnc21 (stereo unspecified),·,·,·,·,·,101
Cc1cc(C)c(C(=O)C(C)OC(=O)c2ccc(Cl)nc2)cc1C (stereo unspecified),4,5,-7,1,4,99
CCc1ccccc1-n1ncc(C(=O)Nc2ccccc2OC)c1C,6,-2,8,-5,2,88
O=C(OCC1CC(c2ccccc2)=NO1)c1ccc(Br)cc1 (stereo unspecified),14,2,-1,8,-6,·
Cc1ccc2sc(N3CCN(C(=O)C4=COCCO4)CC3)nc2c1C,5,5,1,2,·,106
O=C1C(=O)N(CNc2ccccn2)c2ccccc21,29*,2,4,9,-7,·
O=C(NCCc1cn2cccnc2n1)C1CCC(=O)N(Cc2ccccc2F)C1 (stereo unspecified),·,·,·,·,·,104
O=C(CSc1ccc(Cl)cc1)Nc1ccc(NC(=O)c2ccco2)cc1,2,2,2,2,3,102
S=c1[nH]nc(-c2ccco2)n1/N=C/c1ccc(Cl)cc1,7,6,7,2,31*,96
O=C(OCc1ccc(Cl)c(Cl)c1)c1ccc[nH]1,-2,5,4,47*,1,95
O=C(N[C@@H](Cc1ccc(Br)cc1)C(=O)O)OCC1c2ccccc2-c2ccccc21,14,70*,-2,6,2,103
CCn1c(=O)n(CC)c2cc(N3CCCC3)c(NC(=O)c3ccc(C)cc3)cc21,15,4,5,4,28*,·
Clc1ccccc1/C=C/c1ccnc2ccccc12,31*,3,5,-1,10,99
O=C(Nc1ccccc1N1CCOCC1)c1cccc2ccccc12,·,·,·,·,·,97
Cc1c2ccccc2nc2ccccc12,0,5,3,3,·,·
N#Cc1c(N)[nH]c(=S)c(C#N)c1-c1ccccc1,5,9,2,11,5,94
CCS/C(N)=N/N=C/c1cc(C)ccc1O,6,5,2,10,31*,106
C=C(C)COc1ccc2c3c(c(=O)oc2c1OCC(=C)C)CCC3,31*,6,0,67*,4,107
COCCn1c(C)cc(/C=C(\C#N)C(=O)OCC(=O)N(C)c2c(N)n(Cc3ccccc3)c(=O)[nH]c2=O)c1C,3,0,-3,-2,·,92
COC(=O)/C=C1\S/C(=N/NC(=O)c2ccccc2)NC1=O,1,2,2,-5,9,109
COc1cc(S(=O)(=O)Nc2ccc(Br)cc2)ccc1N,25*,7,6,-1,-2,88
NC(=O)CC(c1ccccc1)c1ccc2c(c1)OCO2 (stereo unspecified),·,1,14,0,1,109
COc1cc(/C=C/C(=O)OCC(=O)NCC2CCCCC2)ccc1O,28*,4,0,88*,·,97
O=C(NCC1CCCO1)C(=O)N/N=C/c1ccc(OCc2ccccc2Cl)cc1 (stereo unspecified),30*,3,6,5,·,·
O=C(O)c1ccc(Cl)c(S(=O)(=O)Nc2ccc(OCc3ccccc3)cc2)c1,9,26*,8,-9,4,99
CCOC(=O)c1ccc(-c2ccc3c(=O)c4ccccc4n(C)c3c2)cc1F,-1,1,-1,7,15,103
